Among the data in PubChem BioAssay (Tox21) are outcome and Potency values, retold here.

Molecules are shown by their SMILES. Unmarked numbers belong to inactive results. Inconclusive results are not listed. Activity calls are given as the source filed them. Unless noted, calls follow the shape of the dose curve; as a rule, active = well fitted curve in the direction sought with a large enough effect in the repeat runs; inconclusive = weak or mixed curves; inactive = no such curve, though single readings can be large; an effect the other way counts as inactive or inconclusive.

Test [1] can be described thus: qHTS assay to test for compound auto fluorescence at 535 nm (green) in HEK293 cells (AID 720680). On the technique in general: In qHTS, concentration-response curves come from the screen itself.
The nature of test [2]: qHTS assay to test for compound auto fluorescence at 460 nm (blue) in HEK293 cell free culture (AID 720681). In a few lines: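 Test compounds were pinned into cell-free culture medium (DMEM with 10% FBS) and fluorescence was read directly at Ex/Em 405/460 nm. Signals were expressed as fluorescence equivalents of triamterene, with DMSO vehicle as control.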
Test [3] can be described thus: qHTS assay to test for compound auto fluorescence at 535 nm (green) in HEK293 cell free culture (AID 720682). In outline:
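Each library compound, or DMSO control, is added by pintool to medium alone, comprising DMEM and 10% FBS. Emission at 535 nm following 485 nm excitation is quantified against fluorescein.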

A short description of test [4]: qHTS assay to test for compound auto fluorescence at 590 nm (red) in HEK293 cell free culture (AID 720683). In outline:
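Tox21 10K library compounds were pinned into cell-free DMEM with 10% FBS and fluorescence was read at excitation 540 nm. Activity is expressed as Rose Bengal sodium equivalency.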

The nature of test [5]: qHTS assay to test for compound auto fluorescence at 590 nm (red) in HepG2 cell free culture (AID 720684). In outline: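 Readout: intrinsic compound fluorescence at 590 nm emission after 540 nm excitation, scaled to Rose Bengal sodium. Matrix was cell-free MEM with 10% FBS; DMSO vehicle wells served as control.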
A short description of test [6]: qHTS assay to test for compound auto fluorescence at 460 nm (blue) in HepG2 cell free culture (AID 720685). In outline: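 Cell-free plates of MEM plus 10% FBS received 23 nL compound or DMSO vehicle; blue-channel (405/460 nm) intensity scored against triamterene as reference fluorophore.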
Test [7] can be described thus: qHTS assay to test for compound auto fluorescence at 535 nm (green) in HepG2 cell free culture (AID 720686).
The nature of test [8]: qHTS assay to test for compound auto fluorescence at 460 nm (blue) in HepG2 cells (AID 720687). In outline: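 Cells (2,000/well in MEM with 10% FBS) attached overnight at 37 C, then were exposed to compound or DMSO for 1 hr at 37 C, 5% CO2. Fluorescence read at Ex/Em 405/460 nm, expressed as triamterene-equivalent signal.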
For test [9], the target named is Glucocorticoid receptor (Homo sapiens) (UniProt P04150). The experiment in a line: qHTS assay to identify small molecule agonists of the glucocorticoid receptor (GR) signaling pathway (AID 720691; active = well fitted activation curve with a large enough effect in the signal ratio in the repeat runs, not every such curve was filed as active; the % refers to the signal ratio). In outline: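 Steps: seed GR-bla HeLa cells, incubate 4 h at 37 C/5% CO2; pin-transfer DMSO-dissolved compounds; incubate 18 h at 37 C; add LiveBLAzer B/G FRET substrate; after 2 h at room temperature, measure fluorescence.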
Glucocorticoid receptor (Homo sapiens), sequence (P04150 whole entry, looked up): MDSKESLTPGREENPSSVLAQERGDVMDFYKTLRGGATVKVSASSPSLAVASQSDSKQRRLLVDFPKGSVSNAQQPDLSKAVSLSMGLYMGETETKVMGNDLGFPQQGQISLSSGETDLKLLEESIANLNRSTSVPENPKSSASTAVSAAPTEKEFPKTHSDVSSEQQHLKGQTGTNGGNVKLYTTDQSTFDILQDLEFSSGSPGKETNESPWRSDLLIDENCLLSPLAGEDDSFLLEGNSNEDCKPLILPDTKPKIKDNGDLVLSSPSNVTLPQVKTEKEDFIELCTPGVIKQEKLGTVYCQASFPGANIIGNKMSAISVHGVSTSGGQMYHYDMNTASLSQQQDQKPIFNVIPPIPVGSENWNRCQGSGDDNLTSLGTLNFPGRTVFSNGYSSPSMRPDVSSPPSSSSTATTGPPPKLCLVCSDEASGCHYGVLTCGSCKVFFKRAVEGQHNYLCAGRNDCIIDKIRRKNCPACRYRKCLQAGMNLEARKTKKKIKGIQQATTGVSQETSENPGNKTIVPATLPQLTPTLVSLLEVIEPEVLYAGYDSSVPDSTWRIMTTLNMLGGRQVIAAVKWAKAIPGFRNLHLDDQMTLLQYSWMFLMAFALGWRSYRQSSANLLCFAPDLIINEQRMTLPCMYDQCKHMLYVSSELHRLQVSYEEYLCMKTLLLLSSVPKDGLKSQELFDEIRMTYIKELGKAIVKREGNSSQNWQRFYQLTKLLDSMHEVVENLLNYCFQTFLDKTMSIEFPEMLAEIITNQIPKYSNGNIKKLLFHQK

For test [10] the target is unchanged. The experiment in a line: qHTS assay to identify small molecule antagonists of the glucocorticoid receptor (GR) signaling pathway (AID 720692; active = well fitted inhibition curve with a large enough effect in the signal ratio in the repeat runs, not every such curve was filed as active; the % refers to the signal ratio). In outline:
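Antagonism was scored as loss of dexamethasone-driven (5 nM final) reporter signal in HeLa cells bearing a glucocorticoid response element–beta-lactamase construct, after 18 h compound exposure at 37 C and 2 h FRET substrate loading.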

Test [11] is described as follows: qHTS assay to identify small molecule antagonists of the glucocorticoid receptor (GR) signaling pathway - cell viability counter screen (AID 720693). Also: nearly all actives have a fitted effect of over 55% in size.
Test [12] in a line: qHTS assay for identifying genotoxic compounds that show differential cytotoxicity against isogenic chicken DT40 cell lines with known DNA damage response pathways - wild type cell line (AID 743012). Also: nearly all actives have a fitted effect of over 60% in size. Also: potency is read from the fitted curve at half-maximal effect. In outline: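 Cytotoxicity in repair-proficient parental chicken DT40 cells serves as the comparator for Rad54/Ku70- and Rev3-deficient lines. Cells were exposed to compounds for 40 h at 37 C/5% CO2, and ATP-based luminescence (CellTiter-Glo) measured viability.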

Test [13] is described as follows: qHTS assay for identifying genotoxic compounds that show differential cytotoxicity against isogenic chicken DT40 cell lines with known DNA damage response pathways - Rev3 mutant cell line (AID 743014). Also: nearly all actives have a fitted effect of over 55% in size. Also: potency is read from the fitted curve at half-maximal effect.
Test [14] can be described thus: qHTS assay for identifying genotoxic compounds that show differential cytotoxicity against isogenic chicken DT40 cell lines with known DNA damage response pathways - Rad54/Ku70 mutant cell line (AID 743015). Also: nearly all actives have a fitted effect of over 60% in size. Also: potency is read from the fitted curve at half-maximal effect.
Test [15] is described as follows: qHTS assay to identify small molecule antagonists of the androgen receptor (AR) signaling pathway - cell viability counter screen (AID 743033; also: nearly all actives have a fitted effect of over 45% in size).
Test [16] in a line: qHTS assay to identify small molecule antagonists of the androgen receptor (AR) signaling pathway using the MDA cell line - cell viability counter screen (AID 743041; also: nearly all actives have a fitted effect of over 45% in size). In outline:
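qHTS viability read-out; MDA-kb2 AR-luc; R1881-stimulated; 16 h exposure at 37C, 0% CO2; CellTiter-Fluor, 30 min; fluorescence intensity.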

Test [17] addresses Androgen receptor (Homo sapiens) (UniProt P10275). The test can be described thus: qHTS assay to identify small molecule antagonists of the androgen receptor (AR) signaling pathway (AID 743035; active = well fitted inhibition curve with a large enough effect in the signal ratio in the repeat runs, not every such curve was filed as active; the % refers to the signal ratio). In a few lines: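 Steps: seed AR-UAS-bla GripTite HEK293 cells, incubate 4 h at 37C; pin in test compound, then add agonist R1881; incubate 16 h at 37C; add LiveBLAzer B/G FRET substrate, 2 h at room temperature; read fluorescence.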

Test [18] has the same target. The test can be described thus: qHTS assay to identify small molecule agonists of the androgen receptor (AR) signaling pathway (AID 743036; active = well fitted activation curve with a large enough effect in the signal ratio in the repeat runs, with a control signal flat, not every such curve was filed as active; the % refers to the signal ratio). In outline:
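Following a 4 h settling period, AR-UAS-bla HEK293 cells were dosed with compounds for 16 h at 37C. A 2 h room-temperature incubation with LiveBLAzer B/G FRET substrate preceded the fluorescence measurement.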

For test [19] the target is unchanged. The test can be described thus: qHTS assay to identify small molecule agonists of the androgen receptor (AR) signaling pathway using the MDA cell line (AID 743040; also: nearly all actives have a fitted effect of over 20% in size). In a few lines:
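Agonist activity is measured as luciferase luminescence in human MDA-kb2 cells whose MMTV reporter responds to both AR and GR. Compounds in DMSO incubate 16 h at 37C, 0% CO2, and ONE-Glo is read after 30 min.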

The nature of test [20]: qHTS assay to identify small molecule antagonists of the thyroid receptor (TR) signaling pathway - cell viability counter screen (AID 743064). Also: nearly all actives have a fitted effect of over 50% in size. Also: potency is read from the fitted curve at half-maximal effect. In outline:
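CellTiter-Fluor readout, 30 min at 37 °C/5% CO2, following 23.5 h incubation of GH3.TRE-Luc cells with test compound and 1 nM T3 (final).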

Androgen receptor (Homo sapiens), sequence (P10275 whole entry, looked up): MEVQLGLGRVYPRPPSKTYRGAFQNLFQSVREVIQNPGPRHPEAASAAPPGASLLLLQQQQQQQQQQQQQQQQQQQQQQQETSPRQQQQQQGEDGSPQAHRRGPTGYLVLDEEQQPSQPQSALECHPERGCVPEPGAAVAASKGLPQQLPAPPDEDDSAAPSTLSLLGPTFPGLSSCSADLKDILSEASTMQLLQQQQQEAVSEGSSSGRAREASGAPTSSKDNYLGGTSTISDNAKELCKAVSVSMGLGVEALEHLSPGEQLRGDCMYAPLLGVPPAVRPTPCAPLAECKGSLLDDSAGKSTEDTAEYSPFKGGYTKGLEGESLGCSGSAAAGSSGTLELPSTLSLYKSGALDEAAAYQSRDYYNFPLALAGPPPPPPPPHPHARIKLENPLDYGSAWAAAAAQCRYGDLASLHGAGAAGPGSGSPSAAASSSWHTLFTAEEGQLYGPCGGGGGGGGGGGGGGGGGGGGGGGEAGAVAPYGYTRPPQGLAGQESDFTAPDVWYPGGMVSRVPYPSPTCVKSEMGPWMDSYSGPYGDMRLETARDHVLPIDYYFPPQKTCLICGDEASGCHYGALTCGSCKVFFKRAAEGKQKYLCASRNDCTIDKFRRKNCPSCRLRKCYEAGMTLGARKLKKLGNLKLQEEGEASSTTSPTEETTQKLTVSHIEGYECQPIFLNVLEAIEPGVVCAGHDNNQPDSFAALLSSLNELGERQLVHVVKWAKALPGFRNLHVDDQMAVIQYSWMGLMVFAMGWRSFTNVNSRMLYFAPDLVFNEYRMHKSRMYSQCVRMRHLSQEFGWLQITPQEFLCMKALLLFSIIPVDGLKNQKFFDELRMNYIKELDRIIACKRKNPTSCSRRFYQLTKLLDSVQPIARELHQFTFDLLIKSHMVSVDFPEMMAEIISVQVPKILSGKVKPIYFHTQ

Regarding `CCN(CC)c1nc(C)cc(OP(=S)(OC)OC)n1`, the result in test [1], in test [2], in [3], in [4], in [5] and in test [6] was inactive. Also, the compound was called inactive in test [7], in [8] and in test [9]. In addition, the Potency result in [10], in test [11], in [15] and in test [16] was “inactive” throughout. For the same compound, the Potency in [12], in [13] and in [14] was 48.6 µM (active) in each case.
For `CCCCOP(=O)(O)OCCCC`, the call in test [1], in test [2], in [3], in test [4], in test [5] and in test [6] was inactive. The outcome in test [7], in test [8], in test [9] and in test [18] was inactive. Further, the Potency entry in test [10], in test [11], in test [12], in test [13], in [14] and in test [15] was “inactive” each time. In addition, the Potency entry in test [17], in test [19] and in [16] was “inactive” throughout.
Take `CC(C)(C)C(=O)C(Oc1ccc(Cl)cc1)n1cncn1` (configuration not stated): the outcome in test [1], in [2], in test [3], in test [4], in test [5] and in test [6] was inactive. Further, the outcome in test [7], in test [8] and in test [9] was inactive. Further, the Potency entry in test [10], in test [11], in [15], in test [16] and in test [20] was “inactive” in each case. Moreover, the Potency was 61.1 µM (active) in test [12], 30.6 µM (active) in test [13] and 30.6 µM (active) in [14].
On to `Nc1cc(Cl)ccc1O`, for which the result in test [1], in [2], in test [3], in test [4], in test [5] and in test [6] was inactive. The outcome in test [7], in [8] and in test [9] was inactive. For the same compound, the Potency result in [10], in test [11], in test [15] and in test [16] was “inactive” in each case. Moreover, the Potency in test [12] was 14.9 µM (active); in test [13] it was 14.9 µM (active); in [14], 9.37 µM (active); in test [20], 23.5 µM (active).
As for `[As]#[In]`, the result in [1], in [2], in [3], in test [4], in test [5] and in test [6] was inactive. The outcome in [7], in test [8] and in test [9] was inactive. Also, the Potency result in [10], in test [11], in test [12], in test [13], in test [14] and in test [15] was “inactive” throughout. The Potency entry in test [16] is “inactive”.
On to `O=C(O)c1ccc2[nH]cc(CCCCN3CC=C(c4ccccc4)CC3)c2c1`, for which the compound was called inactive in test [1], in test [2], in [3], in test [4], in test [5] and in test [6]. Also, the result in test [7], in test [8], in [9] and in test [18] was inactive. Further, the Potency result in test [10], in test [11], in test [12], in [13], in test [14] and in test [15] was “inactive” each time. Further, the Potency entry in [17], in test [19] and in [16] was “inactive” each time.
In the case of `N#CCBr`, the call in test [1], in test [2], in test [3], in test [4], in test [5] and in test [6] was inactive. For the same compound, the result in test [7], in test [8] and in test [9] was inactive. For the same compound, the Potency result in [10], in test [11], in test [12], in test [13], in test [14] and in test [15] was “inactive” in each case. Further, in test [16], the Potency result is “inactive”.
Regarding `ClC(Br)Br`, the compound was called inactive in test [1], in [2], in test [3], in test [4], in test [5] and in [6]. Also, the compound was classed as inactive in [7], in test [8] and in [9]. The Potency result in test [10], in [11], in [12], in test [13], in test [14] and in test [15] was “inactive” each time. Also, the Potency entry in test [16] and in test [20] was “inactive” each time.
